Assay [1] is described as follows: qHTS assay to identify small molecule antagonists of the androgen receptor (AR) signaling pathway using the MDA cell line in the presence of 0.5 nM R1881 - cell viability counter screen (AID 1259242). Note: nearly all actives have a fitted effect of over 45% in size. Note: potency is the fitted concentration of half-maximal effect. An outline of the steps: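 Concentration-response screen of compounds for toxicity in MDA-kb2 reporter cells: 16 hr at 37C with 0.5 nM R1881, endpoint live-cell protease fluorescence measured in the reporter wells.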
On the technique in general: In qHTS, concentration-response curves come from the screen itself.

A short description of assay [2]: qHTS assay to identify small molecule HDAC inhibitors (AID 1259364).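 Note: wild-type HCT-116 cells with endogenous class I/II HDAC activity; top concentration of the series differs between compounds; nearly all actives have a fitted effect of over 45% in size.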 An outline of the steps:
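Screening used wild-type human colon HCT-116 cells incubated overnight, dosed with compounds for 2 hours, and assayed with a homogeneous luminogenic HDAC I/II reagent for 30 minutes at room temperature.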

Assay [3] can be described thus: qHTS assay to identify small molecule HDAC inhibitors - cell viability counter screen (AID 1259365). Note: series mostly up to about 92 µM; nearly all actives have a fitted effect of over 50% in size. In a few lines: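 HCT-116 (wild type), 1,500 cells/well, overnight 37C/5% CO2; compound in DMSO 2hr; CellTiter-Glo 30min RT; luminescence read.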
A short description of assay [4]: qHTS assay to identify small molecule antagonists of the sonic hedgehog signaling (Shh) pathway - cell viability counter screen (AID 1259367). Note: nearly all actives have a fitted effect of over 55% in size. Note: potency is the fitted concentration of half-maximal effect. In a few lines: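 Cytotoxicity was assessed in parallel with Shh reporter activity by measuring live-cell protease fluorescence (CellTiter-Fluor) in NIH/3T3 cells stably carrying Gli1-Luc, treated with compound under conditioned medium stimulation for 23 hr plus 1 hr reagent incubation.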

Assay [5] in a line: qHTS assay to identify small molecule agonists of the sonic hedgehog signaling (Shh) pathway (AID 1259368; calls by dose curve;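 note: NIH/3T3-derived 3T3Gli1-Luc cells carrying a stable Gli1-driven firefly luciferase reporter; series mostly up to about 92 µM; nearly all actives have a fitted effect of over 15% in size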). An outline of the steps: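 Hedgehog pathway agonism scored by increased firefly luciferase luminescence in 3T3Gli1-Luc cells treated 24 hr at 37 C; detection used a 30 min room-temperature reagent incubation.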
A short description of assay [6]: qHTS assay to identify small molecule antagonists of the sonic hedgehog signaling (Shh) pathway (AID 1259369; calls by dose curve; note: nearly all actives have a fitted effect of over 45% in size; note: potency is the fitted concentration of half-maximal effect). In a few lines:
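NIH/3T3 stable Gli1-Luc clone, 2,000 cells/well, 4hr settle; cpd + conditioned medium 24hr; Luc reagent 30min RT; luminescence.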

Assay [7] addresses Estrogen receptor beta (Homo sapiens) (UniProt Q92731). The experiment in a line: qHTS assay to identify small molecule agonists of the estrogen receptor beta (ER-beta) signaling pathway (AID 1259377; active = well fitted activation curve with a large enough effect in the signal ratio in the repeat runs, not every such curve was filed as active; the % refers to the signal ratio). In a few lines:
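Beta-lactamase reporter readout: fluorescence of LiveBLAzer B/G FRET substrate after 2 h at room temperature, following 16 h compound treatment of ER-beta-UAS-bla HEK293T cells at 37C in 2% charcoal-stripped FBS medium.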

A short description of assay [8]: qHTS assay to identify small molecule agonists of the androgen receptor (AR) signaling pathway in the presence of an antagonist - cell viability counter screen (AID 1259379). Note: nearly all actives have a fitted effect of over 25% in size. Note: potency is the fitted concentration of half-maximal effect. In a few lines: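 MDA-kb2 viability measured by CellTiter-Fluor fluorescence in the same wells as the luciferase signal; nilutamide 3.0uM final; 15-point compound titration; 16 hr at 37C.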

A short description of assay [9]: qHTS assay to identify small molecule agonists of the estrogen receptor beta (ER-beta) signaling pathway - cell viability counter screen (AID 1259380). Note: nearly all actives have a fitted effect of over 30% in size. Note: potency is the fitted concentration of half-maximal effect. An outline of the steps:
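Measured: luminescence from CellTiter-Glo after 30 min at room temperature, added to wells already read for the LiveBLAzer FRET reporter (2 hr substrate); ER-beta-UAS-bla HEK293T cells had 16 hr compound treatment at 37C, 5% CO2.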

Assay [10] in a line: qHTS assay to identify small molecule antagonists of the estrogen receptor beta (ER-beta) signaling pathway - cell viability counter screen (AID 1259382). Note: nearly all actives have a fitted effect of over 55% in size. Note: potency is the fitted concentration of half-maximal effect. In a few lines:
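Readout: luminescence, CellTiter-Glo, same wells as bla assay. System: ER-beta-UAS-bla GripTite HEK293T, 2% charcoal-stripped FBS. Exposure: compounds plus 1nM 17-beta-estradiol, 16 hr, 37C.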

The nature of assay [11]: qHTS assay to identify small molecule agonists or antagonists of the thyroid stimulating hormone receptor (TSHR) signaling pathway - wild type cell line counter screen (AID 1259384; calls by dose curve). An outline of the steps: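 Wild-type HEK293 cells were plated 18 h at 37 C/5% CO2, pin-dosed with compound plus Ro20-1724 medium, held 30 min at room temperature, then given cAMP-d2 and anti-cAMP-cryptate; fluorescence was read after 1 h. Fifteen concentrations, triplicate.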

In assay [12] the target is Thyrotropin receptor (Homo sapiens) (UniProt P16473). The experiment in a line: qHTS assay to identify small molecule antagonists of the thyroid stimulating hormone receptor (TSHR) signaling pathway (AID 1259385; calls by dose curve; note: nearly all actives have a fitted effect of over 20% in size; note: potency is the fitted concentration of half-maximal effect). An outline of the steps:
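TSHR-HEK293 cells were plated and held 18 h at 37C/5% CO2, then given compound plus Ro20-1724 and stimulated with TSH at 1.5 ng/mL final. After 30 min at room temperature, cAMP was detected with cAMP-d2/anti-cAMP-cryptate (1 h) by fluorescence.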

A short description of assay [13]: qHTS assay to identify small molecule agonists of the estrogen receptor alpha (ER-alpha) signaling pathway in the presence of an antagonist - cell viability counter screen (AID 1259386).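 Note: series mostly up to about 92 µM; cells exposed to compounds for 22 h at 37 °C before the viability read; nearly all actives have a fitted effect of over 30% in size.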 An outline of the steps: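 The test measures whether compounds kill ER-alpha reporter cells (VM7Luc4E2) under antagonist co-treatment (ICI-182,780, 10.0nM). Fluorescence from CellTiter-Fluor is read after a 22hr exposure.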

Assay [14] is described as follows: qHTS assay to identify small molecule phospholipidosis (PLD) inducers (AID 1259344; active = well fitted curve in the direction sought with a large enough effect; an effect the other way counts as inactive or inconclusive). An outline of the steps: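 Cells (HepG2, 900 per well) attach for 4 h, receive LipidTOX Red and compound together, incubate 24 h at 37 C, are fixed 30 min with paraformaldehyde/Hoechst, then imaged at one site per well.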
Assay [15] concerns the target Estrogen receptor beta (Homo sapiens) (UniProt Q92731). The experiment in a line: qHTS assay to identify small molecule antagonists of the estrogen receptor beta (ER-beta) signaling pathway (AID 1259378; active = well fitted inhibition curve with a large enough effect in the signal ratio in the repeat runs, not every such curve was filed as active; the % refers to the signal ratio; note: potency is the fitted concentration of half-maximal effect). An outline of the steps: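 ER-beta-UAS-bla HEK293T (GripTite) cells in 2% charcoal-stripped FBS medium were preincubated 6 hr at 37C, dosed with compound, then stimulated with 1 nM E2 (final) for 16 hr; beta-lactamase reporter read by B/G FRET fluorescence after 2 hr substrate loading.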

Assay [16] can be described thus: qHTS assay to identify small molecule agonists of the sonic hedgehog signaling (Shh) pathway - cell viability counter screen (AID 1259366). Note: nearly all actives have a fitted effect of over 50% in size. Note: potency is the fitted concentration of half-maximal effect. In a few lines:
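CellTiter-Fluor fluorescence read-out, 1 hr at 37C, added after 23hr compound exposure. Cells: 3T3 Gli1-Luc, an NIH/3T3 clone with stably integrated Gli1-Luc reporter, plated 4hr before compound.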

Assay [17] deals with Estrogen receptor (Homo sapiens) (UniProt P03372). The experiment in a line: qHTS assay to identify small molecule agonists of the estrogen receptor alpha (ER-alpha) signaling pathway in the presence of an antagonist (AID 1259383; calls by dose curve; note: top concentration of the series differs between compounds; nearly all actives have a fitted effect of over 15% in size). In a few lines: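 Quantitative HTS confirmation: compounds titrated at 15 concentrations onto estrogen-deprived VM7Luc4E2 cells carrying a four-ERE luciferase construct, with ICI-182,780 present at 10.0nM final. Signal is luminescence after 22hr exposure.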
Estrogen receptor (Homo sapiens), sequence (P03372 whole entry, looked up): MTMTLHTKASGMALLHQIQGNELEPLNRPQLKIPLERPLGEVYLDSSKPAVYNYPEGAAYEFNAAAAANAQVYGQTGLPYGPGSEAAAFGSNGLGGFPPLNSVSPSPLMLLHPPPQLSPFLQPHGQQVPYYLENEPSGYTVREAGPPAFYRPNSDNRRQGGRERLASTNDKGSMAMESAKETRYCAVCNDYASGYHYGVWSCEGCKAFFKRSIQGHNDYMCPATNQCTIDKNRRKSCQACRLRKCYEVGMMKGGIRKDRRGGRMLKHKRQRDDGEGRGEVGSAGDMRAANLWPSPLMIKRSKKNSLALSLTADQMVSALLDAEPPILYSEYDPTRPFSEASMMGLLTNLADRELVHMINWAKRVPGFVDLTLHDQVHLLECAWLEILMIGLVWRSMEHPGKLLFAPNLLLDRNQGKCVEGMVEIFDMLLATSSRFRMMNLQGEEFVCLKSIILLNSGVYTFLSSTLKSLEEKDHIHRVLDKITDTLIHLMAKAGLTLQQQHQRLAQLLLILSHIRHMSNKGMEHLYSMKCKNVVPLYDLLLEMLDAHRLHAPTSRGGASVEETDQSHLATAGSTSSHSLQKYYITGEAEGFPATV

Records with an inconclusive call do not appear. The source made the active and inactive calls. Unless noted, calls come from the whole dose curve; as a rule, active = well fitted curve in the direction sought with a large enough effect in the repeat runs; inconclusive = weak or mixed curves; inactive = no such curve, though single readings can be large; an effect the other way counts as inactive or inconclusive.

This passage reports Potency and outcome results from PubChem BioAssay (Tox21).

Thyrotropin receptor (Homo sapiens), sequence (P16473 whole entry, looked up): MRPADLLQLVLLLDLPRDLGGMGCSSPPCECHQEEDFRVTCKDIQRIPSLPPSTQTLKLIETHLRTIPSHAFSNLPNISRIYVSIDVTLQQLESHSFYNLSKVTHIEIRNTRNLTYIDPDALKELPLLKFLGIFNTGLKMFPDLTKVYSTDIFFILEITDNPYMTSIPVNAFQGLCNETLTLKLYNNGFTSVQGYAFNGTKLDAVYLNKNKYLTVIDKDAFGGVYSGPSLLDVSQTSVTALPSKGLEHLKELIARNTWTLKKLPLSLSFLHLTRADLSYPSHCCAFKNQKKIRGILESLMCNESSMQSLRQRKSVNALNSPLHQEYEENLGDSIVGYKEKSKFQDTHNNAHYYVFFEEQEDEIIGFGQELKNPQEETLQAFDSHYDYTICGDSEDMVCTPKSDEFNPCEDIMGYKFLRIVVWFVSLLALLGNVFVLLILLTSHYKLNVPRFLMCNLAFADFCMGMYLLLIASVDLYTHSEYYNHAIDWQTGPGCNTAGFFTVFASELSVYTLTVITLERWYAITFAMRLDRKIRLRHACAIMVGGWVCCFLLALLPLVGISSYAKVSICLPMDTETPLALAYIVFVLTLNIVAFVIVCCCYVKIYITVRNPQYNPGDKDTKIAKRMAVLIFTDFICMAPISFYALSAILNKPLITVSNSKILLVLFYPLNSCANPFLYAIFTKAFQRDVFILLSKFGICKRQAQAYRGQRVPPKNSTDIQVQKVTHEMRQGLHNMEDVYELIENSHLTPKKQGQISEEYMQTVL
Estrogen receptor beta (Homo sapiens), sequence (Q92731 whole entry, looked up): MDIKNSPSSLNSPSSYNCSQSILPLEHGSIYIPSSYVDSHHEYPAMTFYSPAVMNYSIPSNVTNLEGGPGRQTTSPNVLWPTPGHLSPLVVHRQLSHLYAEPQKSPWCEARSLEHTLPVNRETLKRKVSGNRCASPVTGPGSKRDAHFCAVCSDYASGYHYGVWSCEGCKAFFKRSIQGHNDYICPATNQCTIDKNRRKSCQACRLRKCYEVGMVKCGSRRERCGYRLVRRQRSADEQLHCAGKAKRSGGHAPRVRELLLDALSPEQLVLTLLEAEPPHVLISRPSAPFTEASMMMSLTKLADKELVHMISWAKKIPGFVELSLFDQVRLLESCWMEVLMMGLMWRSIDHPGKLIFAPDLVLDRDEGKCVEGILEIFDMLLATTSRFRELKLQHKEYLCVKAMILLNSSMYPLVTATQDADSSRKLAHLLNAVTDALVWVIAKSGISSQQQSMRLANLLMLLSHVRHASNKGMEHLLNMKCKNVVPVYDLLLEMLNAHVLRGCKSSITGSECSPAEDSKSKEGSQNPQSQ

`CC(C)(C)c1ccc(C(=O)O)cc1`: the Potency result in assay [1], in assay [2], in assay [3], in assay [4], in [5] and in assay [6] was “inactive” each time. In addition, the Potency entry in [7], in [8], in [9], in assay [10], in [12] and in assay [13] was “inactive” throughout. Further, the outcome in assay [11] was inactive.

On to `Nc1c(Cl)cc(Cl)cc1Cl`, for which the Potency result in assay [1], in assay [2], in assay [3], in assay [4], in assay [5] and in assay [6] was “inactive” each time. The Potency result in [8], in assay [9], in assay [10], in assay [12] and in [13] was “inactive” in each case. Further, the compound was called inactive in assay [11].

On to `CCCC1O[C@@H]2C[C@H]3[C@@H]4CCC5=CC(=O)C=C[C@]5(C)[C@H]4[C@@H](O)C[C@]3(C)[C@]2(C(=O)CO)O1` (stereo partly specified), for which the Potency entry in [1], in assay [14], in [2], in [3], in assay [5] and in assay [7] was “inactive” in each case. Besides, the Potency entry in assay [8], in [10] and in [13] was “inactive” throughout. The Potency in assay [4] was 38.6 µM (active); in assay [6], 7.7 µM (active).

Turning to `CN(C/C=C/C#CC(C)(C)C)Cc1cccc2ccccc12`, the Potency result in assay [1], in assay [14], in assay [2], in assay [3], in assay [4] and in assay [5] was “inactive” in each case. Further, the Potency entry in [6], in assay [8], in assay [12] and in [13] was “inactive” each time. The figures for the Potency in assay [9] and in assay [10] were 26.6 µM (active) and 29.8 µM (active), respectively. In addition, the call in assay [11] was inactive.

As for `Cc1cc(N)c(S(=O)(=O)O)cc1Cl`, the Potency entry in [1], in assay [2], in assay [3], in assay [4], in [5] and in assay [7] was “inactive” in each case. Further, the Potency result in assay [15], in assay [8], in assay [12] and in assay [13] was “inactive” throughout. Besides, in assay [11], the compound was classed as inactive.

In the case of `NC(=O)C1(N2CCCCC2)CCN(CCCN2c3ccccc3CCc3ccc(Cl)cc32)CC1`, the Potency in assay [1] is 26.6 µM (active); in assay [16] it was 23.7 µM (active); in [4] it was 29.8 µM (active); in assay [6], 8.41 µM (active); in assay [15], 11.9 µM (active); in assay [8] it was 23.7 µM (active). The Potency was 13.3 µM (active) in [9], 21.1 µM (active) in assay [10] and 29.8 µM (active) in assay [12]. Further, the Potency entry in assay [2], in [3], in [5] and in [17] was “inactive” each time.

Turning to `CN(C)[C@@H]1C(=O)C(C(N)=O)=C(O)[C@@]2(O)C(=O)C3=C(O)c4c(O)ccc(Cl)c4[C@@H](O)[C@H]3C[C@@H]12`, the Potency entry in assay [1], in [14], in assay [2], in assay [3], in assay [4] and in [5] was “inactive” in each case. Besides, the Potency result in assay [7], in [8], in assay [9], in assay [10], in assay [12] and in assay [13] was “inactive” in each case.

For `COc1cc(-c2ccc(N=C=O)c(OC)c2)ccc1N=C=O`, the Potency result in assay [1], in [2], in assay [3], in assay [16], in assay [4] and in assay [6] was “inactive” throughout. For the same compound, the Potency result in [7], in assay [15], in assay [8], in assay [9] and in assay [13] was “inactive” in each case.
